Experimental findings from PubChem BioAssay are described below.

Assay [1] in a line: antimalarial activity against Dd2 strain (AID 2302;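 active = growth inhibition above 50% at the single 2 µM test dose, taken to imply half-maximal potency below 2 µM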;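 also: 0% = DMSO untreated growth and 100% = chloroquine plus artemisinin killed control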). The settings on record: P. falciparum Dd2 in RBCs, LDH growth readout, 72 h; at 2 µM; active compounds read high.
The nature of assay [2]: human hepatoma cell viability loss – ATP luminescence, cytotoxicity control for P. falciparum antimalarial project, primary screen (AID 2303;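 active = inhibition above 50%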;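 also: 0% = DMSO wells and 100% = digitonin-killed cells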). The settings on record: HepG2 viability, 24-48 h, at 10 µM, active compounds read high.
For assay [3], the target named is L-lactate dehydrogenase (Plasmodium falciparum (isolate CDC / Honduras)) (UniProt Q27743). Put plainly: PfLDH activity inhibition – cell lysate, 3D7 strain, counter-screen for P. falciparum growth inhibition project (AID 2304).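 Also: 0% = vehicle and 100% = reference inhibitor.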 The settings on record: P. falciparum 3D7 crude extract, LDH APAD/NBT absorbance; at 2 µM; active compounds read high. (The purpose of a counterscreen is to sort out artefacts and off-target activity.)
Sequence of L-lactate dehydrogenase (Plasmodium falciparum (isolate CDC / Honduras)) (Q27743 whole entry, looked up): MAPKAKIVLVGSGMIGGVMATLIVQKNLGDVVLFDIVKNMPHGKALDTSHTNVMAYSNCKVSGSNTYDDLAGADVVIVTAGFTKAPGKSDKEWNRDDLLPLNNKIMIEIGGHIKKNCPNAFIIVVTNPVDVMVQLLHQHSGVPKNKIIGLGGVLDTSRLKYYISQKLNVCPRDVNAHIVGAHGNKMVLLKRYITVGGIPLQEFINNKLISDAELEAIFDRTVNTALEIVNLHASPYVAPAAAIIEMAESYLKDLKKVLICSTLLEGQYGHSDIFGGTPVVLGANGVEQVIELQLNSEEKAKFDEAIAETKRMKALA

A short description of assay [4]: inhibition of 3D7 malaria parasite growth – strain 3D7 (AID 2306).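 Also: 0% = DMSO wells and 100% = chloroquine plus artemisinin control wells.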 The settings on record: P. falciparum 3D7 erythrocytic growth, LDH absorbance, 72 h; at 2 µM; active compounds read high.
Assay [5] deals with Calcium-dependent protein kinase 1 (Plasmodium falciparum (isolate 3D7)) (UniProt P62344). Briefly: PfCDPK1 kinase inhibitors, biochemical, TCAMS library (AID 1159585; cut-off not given, nearly all actives have IC50 up to about 0.98 µM;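 also: inhibitors leave more ATP so luminescence rises with inhibition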). The settings on record: recombinant PfCDPK1, Kinase-Glo ATP depletion luminescence. In general terms: In Kinase-Glo more light means more ATP remaining.
Sequence of Calcium-dependent protein kinase 1 (Plasmodium falciparum (isolate 3D7)) (P62344 whole entry, looked up): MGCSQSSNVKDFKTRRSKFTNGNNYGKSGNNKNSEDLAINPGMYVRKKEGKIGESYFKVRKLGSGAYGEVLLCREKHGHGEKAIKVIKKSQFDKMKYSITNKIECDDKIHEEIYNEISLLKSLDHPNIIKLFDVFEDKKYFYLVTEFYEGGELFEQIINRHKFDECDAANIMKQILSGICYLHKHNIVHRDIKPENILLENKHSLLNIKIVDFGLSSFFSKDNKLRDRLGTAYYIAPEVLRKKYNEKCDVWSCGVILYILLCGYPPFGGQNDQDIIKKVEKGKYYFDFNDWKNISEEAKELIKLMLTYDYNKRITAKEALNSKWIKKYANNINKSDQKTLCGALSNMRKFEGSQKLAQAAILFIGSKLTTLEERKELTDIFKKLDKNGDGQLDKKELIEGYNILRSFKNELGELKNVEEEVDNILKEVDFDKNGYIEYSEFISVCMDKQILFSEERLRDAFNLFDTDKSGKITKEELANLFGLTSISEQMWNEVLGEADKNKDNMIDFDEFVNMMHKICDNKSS
For assay [6], the target named is Plasmodium falciparum protein kinase 6 (PK6, PF3D7_1337100) (UniProt Q8IDW1). Put plainly: PfPK6 kinase inhibitors, biochemical, TCAMS library (AID 1159586). The settings on record: recombinant PfPK6, Kinase-Glo ATP depletion luminescence.
Sequence of Plasmodium falciparum protein kinase 6 (PK6, PF3D7_1337100) (Q8IDW1 1-305): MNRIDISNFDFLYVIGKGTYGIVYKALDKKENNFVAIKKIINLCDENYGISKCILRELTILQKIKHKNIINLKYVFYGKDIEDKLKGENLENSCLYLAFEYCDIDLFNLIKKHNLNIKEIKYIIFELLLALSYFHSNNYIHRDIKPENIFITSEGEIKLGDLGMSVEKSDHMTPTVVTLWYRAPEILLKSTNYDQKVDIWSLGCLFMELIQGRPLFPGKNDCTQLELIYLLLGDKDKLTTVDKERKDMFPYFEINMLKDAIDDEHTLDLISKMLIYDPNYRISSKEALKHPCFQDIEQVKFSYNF
Assay [7] concerns the target Protein kinase 7 (PK7), Plasmodium falciparum 3D7 (PF3D7_0213400) (UniProt Q7YTF7). Briefly: inhibition of Plasmodium PK7 catalytic activity – biochemical, TCAMS antimalarial set, Kinase-Glo luminescence (AID 1159587). The settings on record: recombinant PfPK7, Kinase-Glo ATP depletion luminescence.
The target of assay [8] is Calcium-dependent protein kinase 4 (Plasmodium falciparum (isolate 3D7)) (UniProt Q8IBS5). Put plainly: PfCDPK4 kinase inhibitors, biochemical, TCAMS library (AID 1159588; cut-off not given, nearly all actives have IC50 up to about 0.91 µM). The settings on record: recombinant PfCDPK4, Kinase-Glo ATP depletion luminescence.
Sequence of Calcium-dependent protein kinase 4 (Plasmodium falciparum (isolate 3D7)) (Q8IBS5 whole entry, looked up): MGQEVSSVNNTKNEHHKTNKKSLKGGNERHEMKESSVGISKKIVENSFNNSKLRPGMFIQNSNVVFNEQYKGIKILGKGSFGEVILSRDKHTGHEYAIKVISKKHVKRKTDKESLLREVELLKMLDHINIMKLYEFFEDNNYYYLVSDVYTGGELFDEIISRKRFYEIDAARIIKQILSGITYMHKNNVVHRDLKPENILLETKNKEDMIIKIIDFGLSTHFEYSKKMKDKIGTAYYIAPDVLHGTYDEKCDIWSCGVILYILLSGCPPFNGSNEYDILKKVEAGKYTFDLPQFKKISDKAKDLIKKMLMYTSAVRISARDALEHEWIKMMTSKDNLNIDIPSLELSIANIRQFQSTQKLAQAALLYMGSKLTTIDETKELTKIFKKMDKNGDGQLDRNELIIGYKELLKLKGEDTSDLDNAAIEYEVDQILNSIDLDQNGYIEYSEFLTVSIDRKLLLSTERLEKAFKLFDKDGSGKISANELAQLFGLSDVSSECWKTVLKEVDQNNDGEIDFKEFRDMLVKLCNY

A number with no mark means an inactive call. For some of these results: Results with a measured potency or affinity are listed apart. The source made the active and inactive calls. Unless noted, no rule for the calls is given here.

Sequence of Protein kinase 7 (PK7), Plasmodium falciparum 3D7 (PF3D7_0213400) (Q7YTF7 1-343): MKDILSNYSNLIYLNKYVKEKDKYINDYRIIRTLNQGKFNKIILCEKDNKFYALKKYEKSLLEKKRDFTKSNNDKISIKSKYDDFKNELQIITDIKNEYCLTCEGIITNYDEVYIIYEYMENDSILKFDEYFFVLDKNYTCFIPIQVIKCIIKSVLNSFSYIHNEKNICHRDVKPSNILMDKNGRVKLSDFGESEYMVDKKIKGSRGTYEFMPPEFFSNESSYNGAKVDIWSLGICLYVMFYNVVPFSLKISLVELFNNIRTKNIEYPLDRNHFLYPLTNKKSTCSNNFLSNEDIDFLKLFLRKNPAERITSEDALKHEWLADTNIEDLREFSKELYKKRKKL

On to `Cc1cc(NN=Cc2cccc(F)c2)c2cc(F)ccc2n1`, for which the growth inhibition in assay [1] is 99% (active); in assay [4], 101% (active). Further, the values for the inhibition in assay [2] and in assay [3] were 7% and -1%, respectively. Besides, the outcome in assay [5], in assay [6], in assay [7] and in assay [8] was inactive.
Turning to `CCC(=O)Oc1ccc(NC(=O)c2cccc(OC)c2)cc1`, the growth inhibition in assay [1] was 3%; in assay [4] it was 98% (active). The inhibition in assay [2] was 17%; in assay [3], 6%. Further, the outcome in assay [5], in assay [6], in assay [7] and in assay [8] was inactive.
`O=C(NCCCCN1CCC(c2ccc3c(c2O)CCCC3)CC1)c1ccc(-c2ccc(Cl)cc2)cc1`: the growth inhibition in assay [1] is 72% (active); in assay [4] it was 98% (active). Moreover, the inhibition was 97% (active) in assay [2] and 1% in assay [3]. For the same molecule, the outcome in assay [5], in assay [6], in assay [7] and in assay [8] was inactive.
For `Fc1ccc(-c2cncc(-c3ccc(F)cc3)n2)cc1`, the growth inhibition in assay [1] was 94% (active); in assay [4] it was 99% (active). Also, the inhibition in assay [2] was 7%; in assay [3], 2%. For the same molecule, the result in assay [5], in assay [6], in assay [7] and in assay [8] was inactive.
On to `CCNC(=O)Nc1cccc(-c2cccc(-c3nc4ccc(C(F)(F)F)cc4[nH]3)c2)c1`, for which the values for the growth inhibition in assay [1] and in assay [4] were 32% and 91% (active), respectively. The inhibition in assay [2] is 50% (active); in assay [3], 2%. For the same molecule, the result in assay [5], in assay [6], in assay [7] and in assay [8] was inactive.
In the case of `N#Cc1cccc(CNC(=O)c2cccc(Nc3ccnc4ccc(F)cc34)c2)c1`, the growth inhibition in assay [1] is 26%; in assay [4] it was 87% (active). The results for the inhibition in assay [2] and in assay [3] were -1% and 0%, respectively. Moreover, the outcome in assay [5], in assay [6], in assay [7] and in assay [8] was inactive.
`CC(=O)Nc1ccc(S(=O)(=O)Nc2ccc(Nc3nc(C)cc(N(C)C)n3)cc2)cc1`: the growth inhibition is 22% in assay [1] and 100% (active) in assay [4]. Also, the results for the inhibition in assay [2] and in assay [3] were -2% and -1%, respectively. The result in assay [5], in assay [6], in assay [7] and in assay [8] was inactive.
For `CC1CCCCN1S(=O)(=O)c1ccc(NC(=O)c2cc(-c3ccccc3O)n[nH]2)cc1` (stereo not given), the growth inhibition was 96% (active) in assay [1] and 90% (active) in assay [4]. Also, the inhibition in assay [2] was 26%; in assay [3] it was -1%. For the same molecule, the outcome in assay [5], in assay [6], in assay [7] and in assay [8] was inactive.
`FC(F)(F)c1cc(C(F)(F)F)c2cc(CNCCCNc3nc4ccccc4[nH]3)[nH]c2c1`: the growth inhibition in assay [1] was 99% (active); in assay [4], 100% (active). Moreover, the inhibition in assay [2] was 99% (active); in assay [3] it was 0%. Moreover, the result in assay [5], in assay [6], in assay [7] and in assay [8] was inactive.
On to `CCCCCCN1CCCN(Cc2ccc(C(=O)Nc3ccc(CCC)cc3)cc2)CC1`, for which the growth inhibition in assay [1] was 56% (active); in assay [4], 92% (active). Further, the values for the inhibition in assay [2] and in assay [3] were 45% and -3%, respectively. For the same molecule, the result in assay [5], in assay [6], in assay [7] and in assay [8] was inactive.
Take `CCc1c(C(=O)NC2CCC(N3CCC(c4ccccc4C)CC3)CC2)[nH]c2ccc(OC)cc12` (stereo not given): the growth inhibition in assay [1] is 100% (active); in assay [4] it was 101% (active). Moreover, the values for the inhibition in assay [2] and in assay [3] were 78% (active) and -1%, respectively. The result in assay [5], in assay [6], in assay [7] and in assay [8] was inactive.
Consider `Cc1nc(N=C(N)N)nc2cc3c(cc12)CCC3`, for which the results for the growth inhibition in assay [1] and in assay [4] were 58% (active) and 90% (active), respectively. The inhibition in assay [2] is 17%; in assay [3], 5%. The outcome in assay [5], in assay [6], in assay [7] and in assay [8] was inactive.
`Cc1cc(-c2nc3ccc(N4CCN(C)CC4)cc3[nH]2)nn1Cc1cc(Cl)ccc1OCC(C)C`: the growth inhibition was 67% (active) in assay [1] and 99% (active) in assay [4]. Besides, the inhibition was 41% in assay [2] and 1% in assay [3]. The result in assay [5], in assay [6], in assay [7] and in assay [8] was inactive.
On to `c1ccc2nc(NCCCCCCCCNc3ccc4ccccc4n3)ccc2c1`, for which the figures for the growth inhibition in assay [1] and in assay [4] were 37% and 100% (active), respectively. For the same molecule, the inhibition in assay [2] was 52% (active); in assay [3] it was -5%. Also, the outcome in assay [5], in assay [6], in assay [7] and in assay [8] was inactive.
With `O=c1cc(NCCCNCc2cc(Br)ccc2F)[nH]c2ccccc12`, the growth inhibition in assay [1] was 14%; in assay [4], 95% (active). Further, the inhibition in assay [2] was -2%; in assay [3] it was 6%. The outcome in assay [5], in assay [6], in assay [7] and in assay [8] was inactive.
In the case of `COc1cc(Nc2nccc(N3CCC(NC(=O)Nc4ccc5c(c4)OCO5)C3)n2)cc(OC)c1OC` (stereo not given), the growth inhibition was 74% (active) in assay [1] and 96% (active) in assay [4]. Besides, the figures for the inhibition in assay [2] and in assay [3] were 9% and -1%, respectively. Besides, the outcome in assay [5], in assay [6], in assay [7] and in assay [8] was inactive.
On to `CSc1ccc(C=CC(=O)NC(=O)c2ccccc2O)cc1`, for which the growth inhibition in assay [1] was 96% (active); in assay [4], 97% (active). Also, the figures for the inhibition in assay [2] and in assay [3] were 2% and 4%, respectively. Besides, the result in assay [5], in assay [6], in assay [7] and in assay [8] was inactive.
With `COc1ccc(Cl)cc1N1CCN(CCCNC(=O)c2ccc(-c3nc4cc(Cl)c(C)cc4[nH]3)c(F)c2)CC1`, the growth inhibition in assay [1] was 91% (active); in assay [4] it was 99% (active). The inhibition is -1% in assay [2] and -6% in assay [3]. Further, the result in assay [5], in assay [6], in assay [7] and in assay [8] was inactive.
As for `CCCCNC(=O)[C@@H]1CCCN1C(=O)c1ccc(O)c(-c2ccc(Cl)c(Cl)c2)c1`, the growth inhibition was 92% (active) in assay [1] and 98% (active) in assay [4]. Further, the inhibition in assay [2] and in assay [3] was -1% each time. The result in assay [5], in assay [6], in assay [7] and in assay [8] was inactive.
Consider `COc1ccc(Nc2nccc(NCCNC(=O)Nc3ccccc3F)n2)cc1`, for which the values for the growth inhibition in assay [1] and in assay [4] were 4% and 85% (active), respectively. The inhibition in assay [2] was 4%; in assay [3], 1%. The result in assay [5], in assay [6], in assay [7] and in assay [8] was inactive.

For orientation: inhibition means the drop in the measured response relative to a control, in per cent.
